Bioassay records: PubChem, NMMLSC
The list is not random: actives were taken first. Their share in the collection is about 1.3%.
MEP2-GFP yeast – modulators of TOR pathway MEP2-GFP in S. cerevisiae; hit rate 0.51% among 330,000; AID 2016; S. cerevisiae MEP2-GFP strain, flow cytometry GFP, 3 h; 100% = DMSO control level; GFP response vs DMSO, % at 10 µM;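 active = GFP response versus DMSO above a set limit, roughly screen mean plus 3 SD, cut at about 180% in these data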;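 note: median GFP fluorescence of the barcode-gated MEP2-GFP cells per well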
LAP4 TOR yeast – alters LAP4-GFP fluorescence in TOR pathway yeast screen | GFP response vs DMSO, % at 10 µM | hit rate 0.34% among 320,000 | S. cerevisiae LAP4-GFP multiplex, flow cytometry GFP, 3 h; median GFP as percent of DMSO wells;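 active = GFP response vs DMSO above a set limit, about the screen mean plus 3 SD, cut at about 150% in these data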
Efflux pump inh – inhibitors of Candida antifungal efflux pumps expressed in yeast. inhibition, % at 10 µM. hit rate 0.44% among 330,000. S. cerevisiae Candida pump triplex, Nile Red efflux;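 active = plate passing quality check with inhibition over a set limit, or well fluorescence over plate mean plus 4 SD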;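 note: Nile Red retained in pooled yeast measured as flow cytometry median fluorescence; 0% = buffer negative control and 100% = Enniatin B positive control; higher means more Nile Red kept so more efflux inhibition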
RPL19A-GFP yeast – modulators of TOR pathway RPL19A-GFP in S. cerevisiae; S. cerevisiae RPL19A-GFP strain, flow cytometry, 3 h; stronger effect = lower value; percent response vs DMSO, % at 10 µM; AID 2025; hit rate 0.3% among 330,000;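 active = percent response vs DMSO below 50%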;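 note: median channel GFP fluorescence of the barcoded RPL19A-GFP strain; ratio of sample median GFP to plate DMSO average so 100% = DMSO; lower means less RPL19A-GFP as with rapamycin TOR inhibition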
AGP1 TOR yeast – yeast TOR pathway AGP1-GFP modulation; S. cerevisiae AGP1-GFP multiplex flow cytometry, 3 h; GFP as percent of DMSO wells; GFP response vs DMSO, % at 10 µM; hit rate 0.02% among 320,000; AID 2066;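 active = GFP response relative to DMSO above a set limit, near screen average plus 3 SD, cut at about 150% in these data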;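 note: median GFP channel fluorescence of the gated AGP1 strain per well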
CIT2-GFP yeast – modulators of TOR pathway CIT2-GFP in S. cerevisiae | S. cerevisiae CIT2-GFP strain, flow cytometry, 3 h; 100 means same as DMSO wells | GFP response vs DMSO, % at 10 µM | hit rate 0.065% among 320,000;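 active = GFP response relative to DMSO above a set limit, near the screen mean plus 3 SD, cut at about 150% in these data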;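 note: ratio of well median GFP fluorescence to mean of DMSO wells on the plate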
Yeast cmpd fluor – compound fluorescence in yeast efflux pump counter-screen; shares compounds with Efflux pump inh; S. cerevisiae AD/pABC3, flow cytometry; fluorescence ratio to DMSO, % at 10 µM; hit rate 4% among 1,700; AID 588517;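 active = fluorescence ratio to DMSO above its plate's cutoff, the plate mean ratio plus 5 SD, cut at about 210% in these data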;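 note: unstained yeast with no Nile Red so the signal is compound autofluorescence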
Mdr1 pump inh – blocks the Candida albicans Mdr1 efflux pump in yeast; hit rate 1% among 1,700; inhibition, % at 10 µM; shares compounds with Efflux pump inh; S. cerevisiae AD/CaMDR1, Nile Red efflux, flow cytometry; in the data active = inhibition above about 26%;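 note: 0% = DMSO vehicle and 100% = reference inhibitor; higher means more Nile Red retained so more efflux inhibition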
Cdr2 pump inh – inhibitors of Candida albicans Cdr2 efflux pump; shares compounds with Efflux pump inh; S. cerevisiae AD/CaCDR2, Nile Red retention, flow cytometry; Nile Red retention ratio vs DMSO, % at 10 µM; hit rate 4% among 1,700; AID 588520; in the data active = Nile Red retention ratio vs DMSO above about 190%;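 note: higher ratio means more blocking of Cdr2 efflux of the dye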
Cdr1 pump inh – inhibitors of Candida albicans Cdr1 efflux pump; shares compounds with Efflux pump inh; S. cerevisiae AD/CaCDR1, Nile Red efflux, flow cytometry; inhibition, % at 10 µM; hit rate 1% among 1,700;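 active = inhibition above the screen-wide mean plus twice its standard deviation, cut at about 32% in these data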
Active calls of the source: *; ? = inconclusive; . = no result given; [ ] = remark or other dose.

SMILES	MEP2-GFP yeast	LAP4 TOR yeast	Efflux pump inh	RPL19A-GFP yeast	AGP1 TOR yeast	CIT2-GFP yeast	Yeast cmpd fluor	Mdr1 pump inh	Cdr2 pump inh	Cdr1 pump inh
COc1ccc(CC(=O)Nc2c3c(nn2C(C)(C)C)CS(=O)(=O)C3)cc1	99.1	110.2	0.0	94.6	109.6	107.1	.	.	.	.
Cc1ccc(-n2nc3c(=O)n(CC(=O)NCCc4cccs4)nc(C)c3c2C)cc1	106.1	102.2	-0.1	99.3	102.2	108.0	97.6	-0.1	98.5	0.0
Cc1ccc(-n2nc3c(=O)n(CCCC(=O)NCCN4CCN(C)CC4)nc(C)c3c2C)cc1	108.6	101.7	5.4*	110.4	101.2	102.9	104.5	-0.5	98.5	-0.1
CC(C)[C@H](NS(=O)(=O)c1ccc2c(c1)OCCO2)C(=O)OCC(=O)Nc1cccc(Cl)c1Cl	97.2	92.7	16.4*	101.7	96.2	100.1	115.4	0.1	96.5	0.1
CCOC(=O)c1ccccc1NS(=O)(=O)c1ccccc1F	102.9	103.2	5.9*	101.9	104.0	95.0	100.2	-0.2	88.8	0.0
Cc1ccc(Cl)cc1N1CCN(c2cccc[n+]2C)CC1	101.9	94.2	2.2*	99.9	97.6	95.9	95.5	-0.2	92.2	0.0
CCOC(=O)C(NC(=O)c1cccc(Cl)c1)(Nc1nnc(C)s1)C(F)(F)F (configuration not stated)	100.8	88.3	9.7*	100.2	91.3	90.3	105.7	0.5	108.1	0.3
COc1ccc(-c2cc(=O)n(-c3ccc([N+](=O)[O-])cc3)[nH]2)cc1	99.6	110.9	13.8*	98.3	92.5	91.7	86.5	-0.3	104.2	-0.1
Cc1ccc(C(=O)N2CCC3(CC2)Oc2ccc(F)cc2C(=O)C32CC(c3ccc(Cl)cc3)=NO2)s1 (configuration not stated)	92.6	93.1	0.3	96.1	96.0	89.1	.	.	.	.
COC(=O)c1cccc(-c2noc(-c3ccccc3F)n2)c1	84.8	104.7	-0.2	92.7	93.9	88.3	.	.	.	.
O=C1CCC(C(=O)N2CCCCCC2)CN1Cc1cccc(C(F)(F)F)c1 (configuration not stated)	105.4	102.9	0.1	107.9	104.6	108.2	.	.	.	.
COCCCNC(=O)C[C@H]1C[C@H](C(=O)N(C(C)C)C(C)C)[C@@]2(C)c3[nH]c4ccc(Cl)cc4c3CCN2C1=O	.	.	0.0	.	.	.	.	.	.	.
COc1ccccc1NC(=O)COC(=O)c1cc([N+](=O)[O-])ccc1N1CCCC1	95.7	105.7	0.9*	91.8	92.7	81.3	100.2	-0.1	97.2	-0.3
CCCCn1c(=N)n(CC(O)COc2ccccc2)c2ccccc21 (configuration not stated)	93.9	103.9	0.1	98.0	102.1	102.2	.	.	.	.
CCc1nnc2n1N=C(c1ccc(OC)cc1)CS2	103.1	109.4	0.8*	96.3	99.7	90.3	90.5	-0.8	86.7	-0.5
NC(=S)N/N=C/c1cccc(/C=N/NC(N)=S)c1	100.0	104.5	0.1	96.1	104.7	101.9	.	.	.	.
O=C(NN1C(=O)/C(=C/C=C/c2ccccc2)SC1=S)c1ccncc1	100.8	124.2	0.1	96.7	109.1	97.8	.	.	.	.
COC(=O)c1c(NC(=O)c2ccn(C)n2)sc2c1CCC2	91.7	92.0	-0.5	104.2	92.1	91.7	102.2	-0.1	106.3	0.1
O=C(O)c1cc(S(=O)(=O)NCCCN2CCCC2=O)ccc1Cl	110.1	92.2	-0.1	101.0	102.3	111.5	.	.	.	.
COc1ccc2cc(CN(CC3CCCO3)S(=O)(=O)c3ccc(C(C)=O)cc3)c(=O)[nH]c2c1 (configuration not stated)	102.5	101.0	0.3*	98.6	96.1	90.2	96.2	-0.1	109.4	91.6*
CNS(=O)(=O)c1ccc(C(=O)NCC(=O)NCC2COc3ccccc3O2)cc1 (configuration not stated)	98.2	104.7	0.6*	96.8	96.8	89.0	104.7	0.0	95.4	0.0
Nc1[nH]ncc1S(=O)(=O)c1ccccc1	106.3	91.3	-0.2	107.3	106.9	105.3	.	.	.	.
CC(C)c1ccc(OCC(=O)NC2CCCC2)cc1	99.2	103.8	9.2*	95.5	92.1	98.1	113.2	-0.1	110.2	0.0
COc1ccc(CNC(=O)C(C)n2nc(C)c3c(C)n(-c4ccc(C)cc4)nc3c2=O)cc1 (configuration not stated)	111.9	99.3	-0.3	103.4	103.3	102.9	104.6	0.1	101.8	0.1
O=C(COC(=O)/C=C/c1cccc(Br)c1)NC1CCCCCC1	100.8	100.4	-0.2	97.1	106.0	102.2	.	.	.	.
SMILES	MEP2-GFP yeast	LAP4 TOR yeast	Efflux pump inh	RPL19A-GFP yeast	AGP1 TOR yeast	CIT2-GFP yeast	Yeast cmpd fluor	Mdr1 pump inh	Cdr2 pump inh	Cdr1 pump inh
CSc1ccccc1C(=O)OCC(=O)NCCN1C(=O)CSC1=O	104.7	100.2	0.0	102.7	100.9	100.1	.	.	.	.
O=C(c1ccccc1)c1ccc(OCC(O)CNCc2cccc(Cl)c2)cc1 (configuration not stated)	97.7	94.2	0.2	102.0	94.6	93.5	.	.	.	.
O=c1oc2ccccc2c2c1C(c1ccc(Cl)cc1)Nc1ccc3ccccc3c1-2 (configuration not stated)	158.7	91.5	1.0*	39.0*[may fluoresce violet]	71.3	?	103.4	-0.2	114.4	0.5
O=c1c2ccccc2[nH]c(=S)n1CCN1CCc2ccccc2C1	94.6	87.8	0.8*	92.2	98.8	87.8	99.0	-0.3	107.2	0.0
Cc1scc(C(=O)N2CCN(c3ccc(Cl)cc3)CC2)c1C	102.1	122.3	0.2	97.4	92.2	81.3	.	.	.	.
Cn1c(C(=O)N2CCCC(Nc3ccc(F)cc3)C2)cc2ccccc21 (configuration not stated)	114.5	110.0	0.0	111.2	116.6	110.8	.	.	.	.
COc1ccc(/C=N/NC(=O)c2nc(Cl)c(Cl)c(N)c2Cl)cc1COc1ccc(F)cc1F	103.0	108.5	1.0*	103.6	104.9	97.4	106.2	0.2	114.3	0.6
O=C(Cc1ccccc1)NCC(=O)N1CCN(c2ccccc2)CC1	102.7	90.1	0.0	102.7	100.6	103.6	.	.	.	.
Cc1ccc(-c2cc(C(=O)Nc3ccc(S(=O)(=O)Nc4onc(C)c4C)cc3)c3ccccc3n2)cc1	100.8	111.1	0.6*	102.2	99.3	101.1	114.3	0.2	93.5	0.0
